# Data reported in PubChem BioAssay.
# Assay: small-molecule binders of probe aNOTCH3, primary screen, biochemical, small-molecule microarray, 635/667 nm fluorescence (AID 1120);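 further: probe is a biotin-tagged antibody raised against NOTCH3 rather than NOTCH3 protein; score merges spot fluorescence near 667 nm with spot signal to noise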
# Conditions: higher = more signal
row,SMILES,composite z-score
1,CCCCC=C[C@@H](NC(=O)c1ccc(C(F)(F)F)cc1)c1ccccc1,-0.165
2,CC(c1ccccc1)C(O)C1C=CC2C(=O)N(c3ccccc3)C(=O)C2N1Nc1ccc(C#N)cc1 (stereo unspecified),0.609
3,CC(C)(C)N1CC=CC23O[C@@H]4/C=C\CCCOC(=O)C4[C@H]2C(=O)N(CCCCCCO)[C@@H]3C1=O (stereo partly specified),-0.284
4,COc1ccc(C(O)C2C=CC3C(=O)N(C)C(=O)C3N2Nc2ccc([N+](=O)[O-])cc2[N+](=O)[O-])cc1OCc1ccccc1 (stereo unspecified),0.583
5,C=CC[C@]1(C(=O)N(C)C)COC(c2ccc(OCCCO)cc2)=N1,0.298
6,C[C@@H](OCc1ccccc1)C1NC(=O)[C@@]23C(=O)N[C@@H](Cc4ccccc4)C2[C@H](C)[C@@]2(C)O[C@H]2C3/C=C/C/C=C\CNC(=O)[C@H](Cc2ccccc2)NC1=O (stereo partly specified),-0.0026
7,COc1ccc([Si](C)(C)[C@H]2[C@H](CCO)O[C@@]3(C(=O)N(Cc4ccc(N5CCOC5=O)cc4)c4ccccc43)[C@@H]2C)cc1,-0.0697
8,C=CCC(OC(C)=O)[C@@H]1[C@@H](N(Cc2ccc(-c3ccccc3)cc2)C(=O)c2ccc(C)cc2)c2cc(OCCCO)ccc2N1C(=O)c1ccc2ccccc2c1 (stereo partly specified),0.0282
9,CC(C)C(=C=CC[C@@H](O)c1cccc(OCCO)c1)CCO,0.0996
10,COCCOC(=O)N1C(=O)[C@@]2(c3cc(C#CC4(O)CCCCCC4)ccc31)[C@H](c1ccc(OCCO)cc1)N1[C@H](c3ccccc3)[C@H](c3ccccc3)OC(=O)[C@H]1[C@@H]2C(=O)N1CCCCCCC1,1.14
11,Cc1ccc(F)cc1S(=O)(=O)N[C@@H]1CCN(Cc2ccc3[nH]ccc3c2)C1,0.128
